The results in this text go back to PubChem BioAssay AID738 (SRMLSC, 2007).

Screen size: about 98,000 compounds; about 4,900 (5%) were called active. Cut-off read from the data, not from the text of the source: active = inhibition above about 30%; inactive = the rest. Many of the other results were omitted from the sample, so actives are more common in it than they were.

By inhibition is commonly meant the relative decrease from the control value, in per cent.

The test is described as follows: yeast control strain growth suppression – counter-screen for post-Golgi transport modulator project, primary screen (AID 738). The conditions noted are these: efflux-deficient yeast background strain, growth absorbance A615, 16 h; at 10 µM; active compounds read high. (A counterscreen serves to expose hits that act by an unwanted route or on another target.)
On to `CCn1c(SCc2ccc(C)cc2)nnc1-c1nn(-c2ccccc2)ccc1=O`, for which the inhibition is 28.2% (inactive).

Consider `CC(C)C(=O)OCC(=O)Nc1ccc2c(c1)CCC2`, for which the inhibition was 3.52% (inactive).

Turning to `CC(=O)Nc1cc2ccc(OC(C)=O)cc2oc1=O`, the inhibition was -1.59% (inactive).

Turning to `CC(=O)N1Cc2ccccc2CC1C(=O)O` (stereo unspecified), the inhibition is -1.83% (inactive).

In the case of `Cc1noc(C)c1COC(=O)c1cc2ccccc2cc1O`, the inhibition was 19.3% (inactive).

On to `Cc1cc(-c2ccccc2)n2nc(C)c(-c3ccccc3)c2n1`, for which the inhibition is 0.91% (inactive).

As for `NC(=O)COc1ccc(/C=N/NC(=O)C2CCCN2S(=O)(=O)c2ccc(Cl)cc2)cc1` (stereo unspecified), the inhibition was 18.9% (inactive).

Regarding `COc1ccc(OCC(=O)N2CCN(C(=O)COc3ccccc3)CC2)cc1`, the inhibition is -2.43% (inactive).

As to `C=CCn1c(-c2ccc3[nH]c(C)c(C)c3c2)n[nH]c1=S`, the inhibition was 3.87% (inactive).

With `CSc1nc(N)c(C#N)c(-c2ccccc2Cl)c1C#N`, the inhibition was 68.3% (active).

On to `Cc1cc(C)c(NC(=O)CS(=O)CC(=O)Nc2cccnc2)c(C)c1` (stereo unspecified), for which the inhibition is -5.42% (inactive).

With `Cc1nc(Nc2ccc3c(c2)OCCO3)c2nnn(Cc3ccccc3Cl)c2n1`, the inhibition was 57.3% (active).

On to `CN(C(=O)CSc1nc(C2CC2)nc2ccccc12)c1nc(-c2ccccc2)cs1`, for which the inhibition was 3.27% (inactive).

Regarding `O=C(CCNS(=O)(=O)c1ccccc1C(F)(F)F)NCc1ccc2c(c1)OCO2`, the inhibition was -1.95% (inactive).

As for `CCOC(=O)c1cnc(-c2ccccc2)nc1Oc1ccc(C)cc1`, the inhibition was 4.35% (inactive).

As to `NC(=O)C1(N2CCCCC2)CCN(C2CC(=O)N(Cc3ccc(N4CCCC4=O)cc3)C2=O)CC1` (stereo unspecified), the inhibition is 10.8% (inactive).

For the compound `CCOC(=O)C1CCN(C(=O)c2oc3ccc(S(=O)(=O)N4CCCCCC4)cc3c2C)CC1`, the inhibition was 8.75% (inactive).

Regarding `CCOC(=O)C1Cn2c(nc3c(c2=O)C(C)(CC)Cc2ccccc2-3)S1` (stereo unspecified), the inhibition is 39.9% (active).

`O=Cc1c(N2CCN(c3cccc(Cl)c3)CC2)nc2ccccn2c1=O`: the inhibition is 20% (inactive).

On to `O=C(c1cc(-c2cccc(O)c2)on1)N1CCc2ccccc2C1`, for which the inhibition is 41% (active).

As for `O=C(c1cc(-c2ccccc2O)on1)N1CCCC1`, the inhibition is 12% (inactive).

For the compound `CCCN(CCC)CCNC(=O)c1cc2c(C)nc3ccccc3c2o1`, the inhibition was -0.17% (inactive).

Turning to `CCOC(=O)c1c(C2CC2)csc1NC(=O)CSCc1c(C)noc1C`, the inhibition is 23.3% (inactive).

Regarding `O=C(CCc1ccccc1)NCc1cccnc1`, the inhibition is 6.95% (inactive).

For `O=S(=O)(NC1CCCCC1)c1ccc(F)c2ccccc12`, the inhibition is 35.4% (active).

For the compound `O=C(NC1CCN(Cc2ccccc2)CC1)c1ccccc1F`, the inhibition is 6.56% (inactive).
